Test results published in PubChem BioAssay (Tox21).
Records with an inconclusive call do not appear. The source made the active and inactive calls. Unless noted, calls follow the shape of the full dose curve.

Legend:
[1] = Nuclear factor erythroid 2-related factor 2/antioxidant responsive element (Nrf2/ARE) small molecule agonists: luciferase reporter gene qHTS assay in human keratinocytes (AID 1919969); also: nearly all actives have a fitted effect of over 35% in size; also: potency is read from the fitted curve at half-maximal effect
[2] = target: Gonadotropin-releasing hormone receptor (Homo sapiens) (UniProt P30968); experiment: Human gonadotropin-releasing hormone receptor (GnRHR) small molecule agonists, calcium flux assay in GnRHR-HEK293 cells (AID 1920063); also: nearly all actives have a fitted effect of over 35% in size
How it was run: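 HEK293 cells stably expressing human GnRHR were dye-loaded for 1 h at 37 C. Compound was added in agonist mode and fluorescence (Ex/Em 480/540) recorded kinetically for 3 min. Fifteen concentrations, triplicates.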

[3] = target: KiSS-1 receptor (Homo sapiens) (UniProt Q969F8); experiment: Human kisspeptin (KISS1R) small molecule agonists, calcium flux assay in KISS1R-HEK293 cells (AID 1920064; active = well fitted activation curve with a large enough effect in the repeat runs)
How it was run: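 HEK293 cells stably expressing human KISS1R were loaded with calcium dye for 1 h at 37 C, then given compound; fluorescence (Ex/Em 480/540) was read kinetically for 3 min. Fifteen concentrations, triplicate.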

[4] = G protein-coupled receptor (GPCR) small molecule agonists, calcium flux assay: HEK293 wild type cell line counter screen (AID 1920065)
How it was run: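 Wild-type HEK293 cells plated 18 h, loaded with calcium dye 1 h at 37 C, then compounds added in agonist mode (ATP as positive control). Kinetic fluorescence Ex/Em 480/540 recorded 3 min at 1 sec intervals; 15 concentrations, triplicate.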

[5] = p53 small molecule agonists, cell-based qHTS assay with human liver microsomes: qHTS cell viability counter screen (AID 1963579); also: nearly all actives have a fitted effect of over 45% in size
How it was run: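 Luminescent CellTiter-Glo read-out, 30 min at room temperature, gauged cytotoxicity in p53RE-bla cells exposed 16 h at 37 C to DMSO-dissolved compounds with metabolic activation by human liver microsomes and NADPH, each 0.5 mg/mL final.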

[6] = p53 small molecule agonists, cell-based qHTS assay with rat liver microsomes: qHTS cell viability counter screen (AID 1963580); also: nearly all actives have a fitted effect of over 45% in size
How it was run: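 p53RE-bla HCT-116 cells (4,000/well) rested 5 h at 37 C, then given Tox21 compounds in DMSO with rat liver microsomes (0.5 mg/mL final) plus NADPH (0.5 mg/mL final) for 16 h at 37 C. Viability read by CellTiter-Glo luminescence after 30 min at room temperature.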

[7] = target: 5-hydroxytryptamine receptor 2A (Homo sapiens) (UniProt P28223); experiment: 5-hydroxytryptamine receptor 2A (HTR2A) small molecule antagonists, cell-based qHTS assay (AID 1963586); also: nearly all actives have a fitted effect of over 45% in size; also: potency is read from the fitted curve at half-maximal effect
How it was run: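 Antagonist-mode intracellular calcium assay: DOI (4 nM) added after 5 min compound pre-incubation at room temperature to dye-loaded HTR2A-CHO cells. Fluorescence followed for 3 min, sampled every second.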

[8] = target: 5-hydroxytryptamine receptor 2A (Homo sapiens) (UniProt P28223); experiment: 5-hydroxytryptamine receptor 2A (HTR2A) small molecule agonists, cell-based qHTS assay (AID 1963587); also: nearly all actives have a fitted effect of over 30% in size; also: potency is read from the fitted curve at half-maximal effect
How it was run: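 HTR2A-CHO cells, plated 18 h at 37 C/5% CO2, dye-loaded 1 h at 37 C; compounds in DMSO added by pin tool (agonist mode). Intracellular calcium flux read as kinetic fluorescence on FDSS over 2 min at 1 s intervals.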

[9] = target: Muscarinic acetylcholine receptor M1 (Homo sapiens) (UniProt P11229); experiment: Cholinergic receptor muscarinic 1 (CHRM1) small molecule antagonists, cell-based qHTS assay (AID 1963588); also: nearly all actives have a fitted effect of over 40% in size
How it was run: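 CHRM1-CHO calcium-flux assay, antagonist mode. Cells were seeded 18 h, dye-loaded 1 h at 37 C and given compound for 5 min at RT, then acetylcholine was added at 50nM. FDSS fluorescence was read 3 min; 15 concentrations, three runs.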

[10] = target: Muscarinic acetylcholine receptor M1 (Homo sapiens) (UniProt P11229); experiment: Cholinergic receptor muscarinic 1 (CHRM1) small molecule agonists, cell-based qHTS assay (AID 1963589); also: nearly all actives have a fitted effect of over 35% in size
How it was run: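 CHO cells stably expressing human CHRM1 were loaded with calcium dye for 1 h at 37 C, then compound was added in agonist mode. Intracellular calcium fluorescence was followed kinetically at 1 s intervals. Fifteen concentrations were tested in three independent runs.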

[11] = cAMP Responsive Elements (CRE) small molecule antagonists, cell-based qHTS assay (AID 1963591; active = well fitted inhibition curve with a large enough effect in the signal ratio in the repeat runs, not every such curve was filed as active; the % refers to the signal ratio)
How it was run: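 CRE-bla HEK293T cells plated 18 h, then given compound plus NKH477 at 0.25 uM final for 3 h at 37C. Beta-lactamase reporter read with LiveBLAzer B/G FRET substrate after 2 h at room temperature.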

[12] = target: Beta-2 adrenergic receptor (Homo sapiens) (UniProt P07550); experiment: Adrenergic beta2 receptor (ADRB2) small molecule antagonists, cell-based qHTS assay (AID 1963592); also: series mostly up to about 92 µM; nearly all actives have a fitted effect of over 50% in size
How it was run: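 Cells (CHO, stable ADRB2 overexpression) incubated 18-20hr at 37C; compounds added from DMSO; agonist mix (1nM isoproterenol, 100uM IBMX, 25uM Ro-20-1724) added; 0.5hr RT; d2-cAMP and anti-cAMP-cryptate added; 1hr RT; 665/615 nm read.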

[13] = target: D(2) dopamine receptor (Homo sapiens) (UniProt P14416); experiment: Dopamine D2 receptor (DRD2) small molecule agonists, cell-based qHTS assay (AID 1963594); also: nearly all actives have a fitted effect of over 35% in size
How it was run: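 HEK293 cells stably expressing DRD2 were cultured 24 h at 37 C, then given Ro20-1724 (0.1 mM final) and compounds for 10 min at room temperature. NKH477 (200nM) was then added for 30 min. cAMP was read by HTRF.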

[14] = target: D(2) dopamine receptor (Homo sapiens) (UniProt P14416); experiment: Dopamine D2 receptor (DRD2) small molecule antagonists, cell-based qHTS assay (AID 1963595; active = well fitted inhibition curve with a large enough effect in the signal ratio in the repeat runs, with a control signal flat; the % refers to the signal ratio)
How it was run: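 Human DRD2 antagonist qHTS measuring cAMP by HTRF. The cells are exposed to compound for 10 min, then to NKH477 (200 nM) and quinpirole (12 nM) for 30 min at RT, with Ro20-1724 (0.1 mM) present throughout.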

[15] = cAMP Responsive Elements (CRE) small molecule agonists, cell-based qHTS assay (AID 1963590)
How it was run: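 CRE-bla HEK 293T cells, 2,000/well in DMEM with 10% dialyzed FBS and 25 mM HEPES, pre-incubated 18 h at 37 C, then exposed to compound 3 h at 37 C. Beta-lactamase reporter read with LiveBLAzer B/G FRET substrate after 2 h at room temperature.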

[16] = p53 small molecule agonists, cell-based qHTS assay: qHTS cell viability counter screen (AID 1963581); also: nearly all actives have a fitted effect of over 45% in size
How it was run: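 p53RE-bla HCT-116 cells, compounds added 5 h after plating and incubated 16 h at 37 C. Cytotoxicity measured in the same wells as intracellular ATP by CellTiter-Glo luminescence after 30 min at room temperature.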

[17] = target: Beta-2 adrenergic receptor (Homo sapiens) (UniProt P07550); experiment: Adrenergic beta2 receptor (ADRB2) small molecule agonists, cell-based qHTS assay (AID 1963593);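 also: CHO cells stably overexpressing human ADRB2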
How it was run: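 CHO cells stably over-expressing ADRB2 were plated overnight at 37C, then dosed with compounds plus a stimulation mix containing 100uM IBMX and 25uM Ro-20-1724 for 0.5hr at room temperature. cAMP was measured by HTRF competition, 1hr.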

[18] = p53 small molecule agonists, cell-based qHTS assay with rat liver microsomes (AID 1963578)
How it was run: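 Rat liver microsome activation: microsomes 0.5 mg/mL, NADPH 0.5 mg/mL final; p53RE-bla cells, 16 h 37 C; LiveBLAzer readout, 2 h RT dark.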

Measured: Potency

KiSS-1 receptor (Homo sapiens), sequence (Q969F8 whole entry, looked up): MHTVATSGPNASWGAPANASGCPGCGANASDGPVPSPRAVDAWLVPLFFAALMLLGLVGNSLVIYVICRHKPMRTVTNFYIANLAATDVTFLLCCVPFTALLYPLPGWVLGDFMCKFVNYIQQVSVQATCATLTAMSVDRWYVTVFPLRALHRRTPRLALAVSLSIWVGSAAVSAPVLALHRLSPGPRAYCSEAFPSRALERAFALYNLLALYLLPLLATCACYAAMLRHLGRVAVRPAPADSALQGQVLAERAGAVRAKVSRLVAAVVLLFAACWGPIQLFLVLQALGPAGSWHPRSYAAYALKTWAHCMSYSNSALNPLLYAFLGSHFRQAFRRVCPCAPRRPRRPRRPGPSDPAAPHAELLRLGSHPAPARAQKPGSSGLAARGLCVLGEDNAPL
5-hydroxytryptamine receptor 2A (Homo sapiens), sequence (P28223 whole entry, looked up): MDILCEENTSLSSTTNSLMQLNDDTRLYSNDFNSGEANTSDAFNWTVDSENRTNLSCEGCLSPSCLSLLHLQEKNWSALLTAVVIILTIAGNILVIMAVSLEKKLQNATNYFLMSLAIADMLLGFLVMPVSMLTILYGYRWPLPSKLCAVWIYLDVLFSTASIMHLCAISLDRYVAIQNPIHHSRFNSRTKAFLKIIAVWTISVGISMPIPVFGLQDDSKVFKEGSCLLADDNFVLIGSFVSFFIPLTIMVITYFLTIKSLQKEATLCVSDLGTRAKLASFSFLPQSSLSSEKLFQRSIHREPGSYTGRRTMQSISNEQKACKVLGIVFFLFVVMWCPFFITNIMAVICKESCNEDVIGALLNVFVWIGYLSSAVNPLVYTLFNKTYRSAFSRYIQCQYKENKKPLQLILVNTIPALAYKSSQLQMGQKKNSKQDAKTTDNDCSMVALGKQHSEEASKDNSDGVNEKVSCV
D(2) dopamine receptor (Homo sapiens), sequence (P14416 whole entry, looked up): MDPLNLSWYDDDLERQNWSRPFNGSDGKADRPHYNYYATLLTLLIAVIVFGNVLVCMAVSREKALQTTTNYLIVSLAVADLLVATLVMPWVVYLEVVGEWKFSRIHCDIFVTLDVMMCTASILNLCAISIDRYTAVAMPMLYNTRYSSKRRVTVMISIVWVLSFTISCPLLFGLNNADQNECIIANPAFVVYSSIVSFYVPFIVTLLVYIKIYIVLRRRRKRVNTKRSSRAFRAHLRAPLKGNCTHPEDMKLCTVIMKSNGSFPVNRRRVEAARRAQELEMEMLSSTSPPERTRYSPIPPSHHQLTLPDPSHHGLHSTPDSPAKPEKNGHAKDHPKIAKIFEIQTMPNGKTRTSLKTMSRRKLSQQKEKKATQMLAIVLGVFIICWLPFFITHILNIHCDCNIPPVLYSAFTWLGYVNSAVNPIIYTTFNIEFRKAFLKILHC
Beta-2 adrenergic receptor (Homo sapiens), sequence (P07550 whole entry, looked up): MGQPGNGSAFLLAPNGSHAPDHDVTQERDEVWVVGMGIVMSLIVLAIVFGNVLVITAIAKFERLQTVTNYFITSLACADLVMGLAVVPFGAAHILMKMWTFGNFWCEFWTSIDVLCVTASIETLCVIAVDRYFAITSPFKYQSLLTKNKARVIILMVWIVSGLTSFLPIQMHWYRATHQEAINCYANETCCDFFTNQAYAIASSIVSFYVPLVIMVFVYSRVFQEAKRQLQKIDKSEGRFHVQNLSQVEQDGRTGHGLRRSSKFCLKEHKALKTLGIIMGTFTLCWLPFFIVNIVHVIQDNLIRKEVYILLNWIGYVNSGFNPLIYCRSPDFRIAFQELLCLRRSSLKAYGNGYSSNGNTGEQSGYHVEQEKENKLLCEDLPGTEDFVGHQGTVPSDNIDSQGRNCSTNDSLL
Gonadotropin-releasing hormone receptor (Homo sapiens), sequence (P30968 whole entry, looked up): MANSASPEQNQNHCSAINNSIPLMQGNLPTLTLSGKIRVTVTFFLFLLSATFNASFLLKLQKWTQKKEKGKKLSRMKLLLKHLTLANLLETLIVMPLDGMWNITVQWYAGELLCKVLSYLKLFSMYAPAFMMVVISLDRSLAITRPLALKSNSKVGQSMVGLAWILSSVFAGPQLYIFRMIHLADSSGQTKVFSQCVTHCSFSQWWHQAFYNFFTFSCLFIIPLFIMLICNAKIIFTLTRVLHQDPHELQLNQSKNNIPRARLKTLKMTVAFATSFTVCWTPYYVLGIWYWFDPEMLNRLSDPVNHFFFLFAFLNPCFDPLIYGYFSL
Muscarinic acetylcholine receptor M1 (Homo sapiens), sequence (P11229 whole entry, looked up): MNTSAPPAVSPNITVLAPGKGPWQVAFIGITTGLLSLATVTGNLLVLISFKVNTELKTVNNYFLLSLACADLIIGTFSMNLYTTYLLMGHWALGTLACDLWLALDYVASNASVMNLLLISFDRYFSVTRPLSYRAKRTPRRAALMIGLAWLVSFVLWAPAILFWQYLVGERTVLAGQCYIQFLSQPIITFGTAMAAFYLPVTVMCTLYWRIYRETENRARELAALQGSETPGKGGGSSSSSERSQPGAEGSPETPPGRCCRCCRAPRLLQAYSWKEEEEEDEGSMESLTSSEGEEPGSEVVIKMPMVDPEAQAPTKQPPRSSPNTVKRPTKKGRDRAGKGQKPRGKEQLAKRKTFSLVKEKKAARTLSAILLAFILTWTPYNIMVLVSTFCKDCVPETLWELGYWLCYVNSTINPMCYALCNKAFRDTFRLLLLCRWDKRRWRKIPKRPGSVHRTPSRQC

O=[N+]([O-])c1cc(C(F)(F)F)cc([N+](=O)[O-])c1Cl
not listed: [15] | [16] | [17] | [18]
inactive: all other assays above

c1ccc2nc(N3CCNCC3)ccc2c1
active: [7] 3.3 nM | [8] 4.8 nM
not listed: [6] | [10] | [16] | [17] | [18]
inactive: all other assays above

CCCCN(CCCC)C(=S)[S-].CCCCN(CCCC)C(=S)[S-].[Ni+2]
active: [1] 2990 nM
not listed: [18]
inactive: all other assays above

Nc1ccc(Cl)cc1C(=O)c1ccccc1
inactive: [1] | [2] | [3] | [4] | [18] | [10] | [11] | [13] | [14]

C[C@]12CC[C@@H]3c4ccc(OC(=O)N(CCCl)CCCl)cc4CC[C@H]3[C@@H]1CC[C@@H]2O
not listed: [18]
inactive: all other assays above

CCC(C)(C)c1cc(-n2nc3ccccc3n2)c(O)c(C(C)(C)CC)c1
not listed: [9] | [14] | [16] | [18]
inactive: all other assays above

Cc1ccc(S(=O)(=O)N[C@@H](CCCCN)C(=O)CCl)cc1
not listed: [7] | [17] | [18]
inactive: all other assays above
